Source: PubChem BioAssay (National Center for Advancing Translational Sciences (NCATS))
This is a sample that favours compounds with a hit; in the whole collection about 13% have one here.
FMDV antiviral = antivirals against foot and mouth disease virus; FMDV antiviral cell-based qHTS; Potency, µM (series often up to 57.9 µM), without a hit: top-dose activity change, negative = inhibition, usual class: inhibitors; actives 1.2% (n = 410,000); calls by dose curve; tested in HEK293T cells; also: read-out not given here; potency is read from the fitted curve at half-maximal effect; % is scaled to controls: 0 for no effect and ±100 for the full control effect; nearly all actives have a fitted effect of over 45% in size
Lassa entry inh = inhibitors of Lassa virus binding or cell entry; Lassa virus pseudotype entry inhibition, cell reporter; actives 1.2% (n = 300,000); Potency, µM (doses to about 37.9 µM), without a hit: top-dose activity change, negative = inhibition, hits mostly inhibitors; calls by dose curve; tested in HEK293 cells; also: potency is read from the fitted curve at half-maximal effect; % is scaled to controls: 0 for no effect and ±100 for the full control effect; nearly all actives have a fitted effect of over 50% in size
CHX counter = affects cycloheximide protein synthesis inhibition readout, counter-screen | cell reporter, cycloheximide protein synthesis inhibition counterscreen | max response, % | actives 12% (n = 300,000) | AID 2314; in the data active = max response mostly above about 13%, no sharp cut-off; inactive = mostly below about 14%; also: read at 38.3 µM for the half of the compounds with a filed dose; 0% is about no effect
HCV inh = inhibitors of hepatitis C virus infection; Huh7.5.1 HCVcc-Cre infection, luciferase reporter, 44 h; Potency, µM (titrated, usually from 41.8 µM), for the others: at the top dose activity change, negative = inhibition, actives largely listed as inhibitors; actives 3.4% (n = 340,000); active = well fitted inhibition curve with a large enough effect; inconclusive = small, poorly fitted or top-dose-only effect, or another doubt; inactive = no such curve, though single readings can be large or run the other way; also: potency is read from the fitted curve at half-maximal effect; % is scaled to controls: 0 for no effect and ±100 for the full control effect
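Cells (1,000/well) were plated 4 h before compound, then infected with HCVcc-Cre virus (~0.5 moi). After 44 h further culture, infection was read as luciferase luminescence following a 15 min substrate incubation at room temperature.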
Shiga toxin inh = Shiga toxin inhibition; actives 9.2% (n = 290,000); inhibition, % at 38.7 µM; AID 2315; Vero cells, Shiga toxin protein synthesis inhibition reporter; in the data active = inhibition mostly above about 28%, no sharp cut-off; inactive = mostly below about 43%; also: 0% is about no effect
MARV entry inh = Marburg virus entry inhibition. AID 540276. Marburg virus pseudotyped entry inhibition, cell reporter. actives 1.8% (n = 300,000). Potency, µM (series often up to 37.8 µM), for inactives: at the top dose activity change, negative = inhibition, usual class: inhibitors; calls by dose curve; tested in HEK293 cells; also: potency is read from the fitted curve at half-maximal effect; % is scaled to controls: 0 for no effect and ±100 for the full control effect
An asterisk follows results filed as active; ? = inconclusive; / = not tested or not shown; ! = not confirmed by another sample; [ ] = dose if it differs, or a comment.

SMILES	FMDV antiviral	Lassa entry inh	CHX counter	HCV inh	Shiga toxin inh	MARV entry inh
CCC(C)Nc1nc(Cl)nc(NCCOc2ccccc2)n1 (centres undefined)	-4%	8%	33*	?	31	?
COc1cc(-c2ccc3c(=O)c4ccccc4sc3c2)cc(OC)c1OC	-7%	/	/	24%	/	/
COc1ccc(CCNC(=O)c2n[nH]c3ccccc23)cc1	12%	?	47*	-22%	45*	?
O=[N+]([O-])c1nn(-c2ccc3c(c2)OCCO3)n(O)c1=NC1CCN(Cc2ccccc2)CC1	4%	/	3	?	9	/
Cc1cccc(C2c3[nH]c4ccccc4c3CCN2C(=O)c2ocnc2C)n1 (centres undefined)	-12%	-21%	-3	-5%	-4	9%[46.1 µM]
O=C(CC1SC(N2CCCCC2)=NC1=O)Nc1cccc(C(=O)O)c1 (centres undefined)	-2%	18%	9	10%	13	-19%
CC1=C(C(=O)OCc2ccccc2)C(c2ccc([N+](=O)[O-])cc2)NC(=O)N1 (centres undefined)	-26%	/	-3	?	-4	/
Nc1nonc1-c1nc2ccccc2[nH]1	6%	2%	9	5%	23	4%[46.1 µM]
CN1CCN(S(=O)(=O)c2ccc(C(=O)Nc3ccccc3)cc2)CC1	17%	0%	19*	18%	63*	18%
COc1ccc(CCNC(=O)c2cc3c(=O)n4cccc(C)c4nc3n(Cc3ccncc3)c2=N)cc1	/	/	11	-13%	-22	/
CC(Oc1ccc(C#N)cc1)C(=O)Nc1ccc(-n2cnnn2)cc1 (centres undefined)	-6%	?	/	8%	/	-7%
CN(C)S(=O)(=O)c1ccc(C(=O)OCc2ccc([N+](=O)[O-])cc2)cc1	16%	/	13*	3%	18	/
COC(COC(N)=O)C1=C(N2CC2)C(=O)C(C)=C(N2CC2)C1=O (centres undefined)	-1%	1.3µM*	/	0.56µM*	/	?
Cc1ccc(C(=O)O)cc1NC(=O)C1CCN(S(=O)(=O)c2ccc3c(c2)OCCO3)CC1	-1%	4%[46.1 µM]	/	-19%	/	-7%[46.1 µM]
COc1cccc(CC(NC(C)=O)C(=O)NC2CCN(S(=O)(=O)c3cccc4ccccc34)CC2)c1 (centres undefined)	/	-41%	-2	?	-14	?
CCOC(=O)C(C(C)=O)c1c(Br)c(O)c(O)c2c(C(=O)c3ccc(C)cc3)coc12 (centres undefined)	-29%	-94%[14.3 µM]	19*	/	34	2.3µM*!
COCCCNCCCOc1ccc(Cl)cc1C(C)(C)C	?	?	-3	7.1µM*	-10	?
Cc1c(Cl)cccc1N=C1SCCN1C(=O)CN1C(=O)NC2(CCCC2)C1=O	?	?	/	5%	/	?
Cn1c(SCc2ccccc2Cl)nc2ccccc21	51%	13%	53*	-7%	76*	-18%
Nc1ncnc(Nc2ccc(F)cc2)n1	19%	?	10	31%	31	17%
CCN(CCCNC(=O)c1cc2c(=O)[nH]c3ccccc3c2s1)c1ccccc1	-4%	-3%[46.1 µM]	/	/	/	-3%[46.1 µM]
Cc1nc2c(C#N)c(-c3ccc(Cl)cc3)ccn2n1	6%	5%[46.1 µM]	-3	4%	-6	4%[46.1 µM]
O=C(COC(=O)c1ccccc1)NCCC1=CCCCC1	25%	?	14*	11%	13	-2%
CC(CCc1ccc(O)cc1)NCCC(c1ccccc1)c1ccccc1 (centres undefined)	25%	?	-2	14µM*	-7	7.1µM*
O=C(Nc1cccc(-c2nc3cc(Cl)ccc3o2)c1)C1CCCO1 (centres undefined)	29%	-2%	14*	?	47	-2%
SMILES	FMDV antiviral	Lassa entry inh	CHX counter	HCV inh	Shiga toxin inh	MARV entry inh
Cc1cc2nc3c(c(=O)n2[nH]1)CCCC3	6%	0%	-1	1%	3	3%
Cc1nn(-c2ccccc2)c(C)c1/C=N/NC(=O)c1cccs1	21%	3.2µM*	15*	?	26	11µM*
C/C(=N\NC(=O)CN1CCCCC1)c1cccc([N+](=O)[O-])c1	40%	?	/	-1%	/	?
O=C(O)CCC(=O)NCCn1c(-c2ccccc2)csc1=Nc1ccccc1	17%	7%[46.1 µM]	19*	6%	49	-4%[46.1 µM]
CC1CCN(S(=O)(=O)c2ccc3c(ccc(=O)n3CC(=O)NCc3ccccc3)c2)CC1	-13%	15%[46.1 µM]	/	/	/	/
O=C(c1cc2nc(-c3ccccc3)cc(-c3ccccc3)n2n1)N1CCCC1	45%	-17%[46.1 µM]	16	?	21	?
CC1CCCCN1C(=O)CSc1nnc(-c2ccc(Cl)s2)o1 (centres undefined)	13%	6%	28*	-19%	88*	28%
Oc1ccc(Br)cc1-c1n[nH]c(=S)n1Cc1ccccc1	-10%	3%[46.1 µM]	2	17%	-2	7%[46.1 µM]
CCCc1cc(C(=O)NCc2ccco2)no1	50%	/	15*	12%	72*	/
COc1ccc(N2CCN(c3c(S(=O)(=O)c4ccccc4)cnc4ccc(OC)cc34)CC2)cc1	0%	?	-2	11µM*	13	8.9µM*
CCC(=O)N1N=C(c2ccc(NS(=O)(=O)c3ccc(C)cc3)cc2)CC1c1ccco1 (centres undefined)	26%	/	/	11µM*	/	/
Cc1cc(C)cc(NC(=O)C(=O)NCC2CCCO2)c1 (centres undefined)	54%	/	25*	9%	32	/
O=c1c2c(nc3cc(-c4ccccc4)[nH]n13)CCC2	-20%	4µM*	58*	13%	95*	-21%
O=C1c2cccc(O)c2C(=O)c2c(O)cccc21	0%	5%	0	-18%[8.37 µM]	-6	38%
O=C(c1cc2c(s1)CCCC2)n1cccn1	29%	20%	18*	4%	9	?
CCC(=O)Nc1nc2ccc([N+](=O)[O-])cc2s1	-14%	-11%[46.1 µM]	10	-4%	14	-2%[46.1 µM]
O=C(CSc1nccn1Cc1ccccc1)Nc1ccc2c(c1)OCCO2	50%	2%[46.1 µM]	/	/	/	/
Cc1ccc(NC(=O)c2oc3ccccc3c2NC(=O)c2ccc3c(c2)OCO3)cc1	43%	13%	12*	-10%	33*	-3%
Cn1c(SCc2ccccc2Br)nc2ccccc2c1=O	-30%	/	-3	9%	-8	/
Cc1c(NC(=O)Nc2ccc(C(C)C)cc2)c(=O)n(-c2ccccc2)n1C	-12%	/	1	10%	-6	/
O=C(O)c1cc(=O)c2cccc(O)c2[nH]1	-12%	/	3	/	-2	/
C/C(CC(=O)Nc1ccccn1)=N\NC(=O)C(=O)Nc1cccc(Cl)c1C	7%	15%	5	1%	-9	13%
O=C(NC(=S)N1CCN(c2ccc(O)cc2)CC1)c1cccs1	34%	/	24*	1%	84*	/
